Among the data in PubChem BioAssay (NCI) are growth values, retold here.

About 83,000 compounds went through this panel and 20% of them were active in at least one assay; those are over-represented in the sample as a whole.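 Testing used 96-well plates and a 48-hour single-concentration exposure. Example: -40 means 40% of the starting cells died.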 Values without a mark were called inactive. The source made the active and inactive calls. How the source made its calls: active means growth percent below 10; inactive means the rest.

Assay in all cases: NCI-60 one-dose screen, 48 h (100 = growth as untreated, 0 = no growth, -100 = all killed)
Holding throughout (conditions): 10 µM unless noted

Assay [1] concerns DU-145 prostate.
The test system of assay [2] is K-562 leukemia.
The subject of assay [3] is MALME-3M melanoma.
Assay [4] relates to MDA-MB-231 breast.
Assay [5] concerns RXF 393 renal.
Assay [6] concerns SF-268 CNS.
Assay [7] relates to SF-295 CNS.
Assay [8] deals with SF-539 CNS.
Assay [9] deals with UACC-257 melanoma.
Assay [10] concerns M14 melanoma.

Take `O=C(Nc1ccc(-n2cc(-c3ccncc3)c(-c3ccc(Cl)c(O)c3)n2)cc1)c1ccc(Cl)c(C(F)(F)F)c1`: the growth is 26.4% in assay [1]; 2.13% (active) in assay [2]; -26.6% (active) in [3]; -33.5% (active) in assay [4]; -66.3% (active) in assay [5]; 28.6% in [6]. For the same molecule, the growth in [7] was -63.4% (active); in assay [8], -32.4% (active); in [9] it was 31.4%; in assay [10], -79.4% (active).
Regarding `O=C(CCC(=O)N(CCO)CCO)N(CCO)CCO`, the growth in [1] was 107%; in assay [2], 96%; in assay [3], 103%; in assay [4], 109%; in [5], 113%; in assay [6] it was 108%. In addition, the growth in assay [7] was 96.4%; in assay [8] it was 101%; in assay [9], 101%; in [10], 99.5%.
`CCCCCSc1ccc2nc(NC(=O)OCC)sc2c1`: the growth is 22.8% in assay [1]; 15.9% in [2]; 42.2% in assay [3]; 26.4% in assay [4]; 7.13% (active) in assay [5]; 50.8% in assay [6]. The growth in [7] was 6.93% (active); in assay [8], -12.1% (active); in assay [9] it was 67.4%; in [10], 11.9%.
Take `COC(=O)c1ccc2[nH]c(O)c(C(=Nc3ccc(N(C)C(=O)CN4CCN(C)CC4)cc3)c3ccc(N)cc3)c2c1`: the growth in assay [1] is 96.8%; in assay [2], 14%; in assay [3], 83.5%; in [4] it was 87.6%; in [5], 56.7%; in [6] it was 62.4%. In addition, the growth was 99.1% in assay [7], 50.8% in assay [8], 125% in assay [9] and 88% in assay [10].
As to `CC(=O)Nc1nc(C)c(C(=O)NN)s1`, the growth is 105% in assay [1]; 67.3% in assay [2]; 120% in assay [3]; 99% in [4]; 104% in assay [5]; 95.2% in assay [6]. For the same molecule, the growth in assay [7] was 133%; in [8], 91.3%; in [9], 108%; in assay [10] it was 113%.
`COc1cccc(NC(=O)NCCNc2nccc(-c3c(-c4ccc(F)cc4)nc4sccn34)n2)c1`: the growth in [1] was 76.9%; in assay [2], 71.4%; in assay [3] it was 140%; in assay [4], 79.4%; in assay [5], 88.5%; in [6], 84.2%. The growth in assay [7] is 103%; in assay [8] it was 102%; in assay [9], 119%; in [10] it was 92.6%.
For the molecule `COc1cc2ncnc(-n3ncc4cc(NC(=O)Nc5ccc(Cl)c(C)c5)ccc43)c2cc1OC`, the growth in assay [1] is 101%; in assay [2], 90.5%; in [3], 82.8%; in assay [4], 98.9%; in [5], 99.4%; in [6], 102%. The growth was 96.9% in assay [7], 59.7% in assay [8], 102% in assay [9] and 79.3% in assay [10].
On to `CCCCCCCCCCCCOC(=O)/C=C\C(=O)NC(N)=O`, for which the growth in assay [1] was 95.4%; in assay [2], 44.2%; in [3], 102%; in assay [4] it was 93.5%; in assay [5] it was 69.3%; in assay [6], 107%. Further, the growth in assay [7] is 102%; in assay [8] it was 95.5%; in assay [9], 85.2%; in assay [10], 93.6%.
In the case of `CCN(CC)CCCNc1c2ccc(Cl)cc2nc2ccc(OC)cc12`, the growth was 5.08% (active) in [1]; -21.9% (active) in assay [2]; -59.7% (active) in assay [3]; -39.5% (active) in assay [4]; -57.9% (active) in assay [5]; -10.1% (active) in [6]. The growth in [7] was -21.7% (active); in [8], -65.7% (active); in assay [9] it was 33.4%; in assay [10], -79% (active).
Regarding `Cc1ccc(OCCn2ccc(=O)n(CCOc3ccc(Cl)cc3C(=O)c3cc(C)cc(C)c3)c2=O)cc1`, the growth in assay [1] was 73.3%; in assay [2] it was 13.2%; in assay [3], 51.9%; in [4], 46.8%; in assay [5] it was 41.5%; in [6], 49.7%. The growth in assay [7] was 51.1%; in assay [8], 53.7%; in assay [9], 64.3%; in assay [10] it was 24.7%.
Consider `COc1ccc(Oc2[nH]n(C3=Nc4ccccc4Sc4ccccc43)c(=O)c2C#N)cc1`, for which the growth in assay [1] was 104%; in [2], 125%; in assay [3], 169%; in assay [4] it was 95.6%; in assay [5] it was 94.2%; in assay [6], 88.3%. Besides, the growth in [7] was 99.2%; in [8] it was 96.7%; in assay [9], 104%; in [10], 104%.
With `COc1ccc2cnc(N)c(C#Cc3cc(C(=O)Nc4ccc(CN5CCN(C)CC5)c(C(F)(F)F)c4)cnc3C)c2c1`, the growth in [1] is 64%; in assay [2] it was -42.8% (active); in assay [3], -66.4% (active); in assay [4], 9.87% (active); in assay [5], -12.9% (active); in assay [6], 62.5%. In addition, the growth in [7] is 78.9%; in [8], 31.3%; in assay [9], 33.1%; in assay [10] it was 7.97% (active).
With `Clc1ccc(N/N=C/c2ccccn2)nc1`, the growth in [1] was 19.2%; in assay [2], 10.8%; in assay [3] it was 1.36% (active); in assay [4], 34.5%; in assay [5], 16.2%; in assay [6], 6.56% (active). The growth in assay [7] was 1.61% (active); in [8], 1.62% (active); in [9] it was 1.06% (active); in assay [10] it was -25.7% (active).
Regarding `Cc1ccc2c(c1)C(=O)CCS2`, the growth in assay [1] was 107%; in assay [2] it was 114%; in assay [3], 85%; in assay [4], 94.2%; in assay [5], 115%; in assay [6] it was 112%. For the same molecule, the growth in assay [7] was 108%; in [8] it was 87.3%; in assay [9] it was 102%; in assay [10] it was 96.1%.
Turning to `NC(N)=Nc1ccc(/C=C2\C=Cc3ccccc32)cc1`, the growth is 80.9% in assay [1]; 13.6% in [2]; 88.8% in assay [3]; 42.4% in [4]; 63.7% in assay [5]; 64.5% in assay [6]. Moreover, the growth in assay [7] was 80.6%; in assay [8], 81.3%; in [9] it was 77.5%; in [10], 73.4%.
`CCCCCCNC(=O)Oc1ccc(/C(=C(/C)Cc2ccc(OC)cc2)c2ccc(OCCN(C)C)cc2)cc1`: the growth in assay [1] was 78.7%; in assay [2], -38.8% (active); in [3] it was -34.7% (active); in assay [4], 43%; in [5], 51.4%; in assay [6] it was 72.3%. Besides, the growth in [7] was 65.8%; in [8], 73.2%; in [9], 5.2% (active); in assay [10], -53.9% (active).
Consider `Cc1c(O)c(N=Nc2ccc(C(=O)O)c(O)c2)c2ccccc2c1O`, for which the growth in [1] is 94.3%; in assay [2], 60.6%; in assay [3] it was 97.4%; in [4] it was 86.4%; in assay [5], 13.3%; in assay [6], 119%. Also, the growth in assay [7] is 116%; in assay [8], 81.7%; in assay [9], 95.6%; in [10] it was 53.4%.
As to `Cc1nc2ccccc2c(=O)n1-c1cccc(OCc2cn(-c3cccc(O)c3)nn2)c1`, the growth in assay [1] is 100%; in [2], 88.2%; in assay [3], 104%; in assay [4], 78.3%; in assay [5] it was 105%; in assay [6], 88.4%. In addition, the growth in assay [7] was 93.8%; in [8] it was 100%; in [9] it was 94.9%; in assay [10], 94.4%.
For the molecule `Cc1ccc(NC(=O)CCl)cc1Cl`, the growth is 111% in [1]; 87.3% in assay [2]; 78.7% in assay [3]; 89.4% in assay [4]; 102% in assay [5]; 103% in assay [6]. Further, the growth in assay [7] is 81.2%; in assay [8], 108%; in assay [9], 90.5%; in assay [10], 104%.
Regarding `N#CC1=C(N2CCOCC2)NC2c3ccccc3Sc3ccccc3N2C1=N` (stereo not given), the growth in assay [1] is 98.4%; in assay [2], 117%; in assay [3], 103%; in assay [4] it was 98.7%; in assay [5] it was 90.7%; in [6], 91.8%. In addition, the growth was 116% in assay [7], 89.7% in [8], 108% in [9] and 98.9% in assay [10].
